Wnt bcat act = Wnt/beta-catenin pathway activators, primary screen, cell-based, plate reader, single point; Wnt/beta-catenin reporter cell assay, activator; activation, % at 9.35 µM; 1.2% of 300,000 active; AID 743398, 2014; in the data active means activation above about 30%, passing the limit was not always enough; inconclusive means no clear call, values can overlap the other calls;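 further: 0% = neutral control wells and 100% = positive control wells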
MITF act = activators of MITF-driven TRPM1 promoter reporter, primary screen, cell-based, SK-MEL-5, luciferase, single point; SK-MEL-5 TRPM1-promoter luciferase, 24 h; % of positive control, neutral wells = 0; activation, % at 12.5 µM; 0.75% of 300,000 active;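 active means mean activation of at least 80% with every replicate also reaching 80%; inconclusive means mean reaches 80% but some replicate falls short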;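 further: 0% = neutral control wells and 100% = parthenolide positive control wells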
MLL AF4-AF9 inh = inhibitors of AF4 peptide binding to AF9, primary screen, biochemical, AlphaScreen, biotin-AF4 peptide, FLAG-AF9, single point; Protein AF-9 (Homo sapiens), P42568; inhibition, % at 10 µM; 0.47% of 350,000 active; AID 651704, 2012;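 active means every replicate reaching a set inhibition limit, whatever the replicate mean, cut at about 25% in these data; inconclusive means mean inhibition reaches that limit but some replicates miss it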;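 further: 0% = plate neutral control median and 100% = total signal loss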
Target sequence (P42568 whole entry, looked up): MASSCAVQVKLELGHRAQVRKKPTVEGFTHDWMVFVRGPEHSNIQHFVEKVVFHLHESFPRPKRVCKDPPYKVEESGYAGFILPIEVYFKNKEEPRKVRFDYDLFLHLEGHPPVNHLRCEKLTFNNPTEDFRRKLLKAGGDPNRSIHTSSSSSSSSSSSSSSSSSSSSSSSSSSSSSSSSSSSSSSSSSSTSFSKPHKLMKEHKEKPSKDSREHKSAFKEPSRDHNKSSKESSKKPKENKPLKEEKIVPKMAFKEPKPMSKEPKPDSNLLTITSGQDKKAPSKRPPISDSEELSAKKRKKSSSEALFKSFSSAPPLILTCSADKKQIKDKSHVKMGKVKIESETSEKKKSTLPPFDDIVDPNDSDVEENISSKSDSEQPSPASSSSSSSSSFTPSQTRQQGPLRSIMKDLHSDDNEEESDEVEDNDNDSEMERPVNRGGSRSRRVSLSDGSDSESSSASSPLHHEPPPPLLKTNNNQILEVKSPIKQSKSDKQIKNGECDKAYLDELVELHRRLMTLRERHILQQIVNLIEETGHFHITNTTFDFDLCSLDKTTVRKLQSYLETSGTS
esBAF inh = Bmi1 luciferase reporter increase in mESCs, primary screen, esBAF inhibitor project, mouse ES cells, Bmi1 luciferase knock-in, single point; 24 h; 100% = twice the neutral-well signal; reporter increase, % at 12.5 µM; 2% of 350,000 active; AID 602393, 2012; in the data active means activation above about 40%; inconclusive means no clear call, values can overlap the other calls;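 further: 0% = median of the plate's neutral control wells and 100% = double that signal; a rise in the Bmi1 reporter signal indicates esBAF inhibition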
rRNA inh HTS = reduced GFP signal of wild-type E. coli, primary screen, bacterial rRNA inhibitor project, GFP/RFP fluorescence, OD600, single point | GFP signal change (wild-type ribosome), % (no concentration beside the values) | 1.6% of 350,000 active | E. coli WT GFP vs humanized-ribosome RFP mutants, 24 h; active compounds read low; DMSO median 0, no signal -100;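 active means significant combined selectivity score with lowered wild-type GFP, culture density cut under 30%, mutant RFP and density less affected; inactive means any of these conditions unmet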
* = called active by the depositor. Only some compounds are listed: those with a hit (about 3.7% of all), similar ones and a draw of the others.

Results for COc1ccc(/[N+]([O-])=C/c2ccco2)cc1 ?
Wnt bcat act: 46*; MITF act: 89*; esBAF inh: 55*; rRNA inh HTS: 0

How did CN(Cc1ccno1)Cc1cn(C)nc1-c1ccc(Oc2ccccc2)cc1 do in these assays?
Wnt bcat act: -1; MITF act: -9; MLL AF4-AF9 inh: 4; esBAF inh: 2; rRNA inh HTS: -34*

What do the screens show for `COc1ccc2[nH]c(=O)c(CNc3ccccc3C)cc2c1`?
Wnt bcat act: 39*; MITF act: 16; MLL AF4-AF9 inh: 6; rRNA inh HTS: 9

Results for CC(C)CNC(=O)c1cccc2c1-c1ccccc1C2=O ?
Wnt bcat act: 1; MITF act: 3; MLL AF4-AF9 inh: 42*; esBAF inh: -2; rRNA inh HTS: 5

What do the screens show for `COc1cc(/C=N/NC(=O)c2cccnc2)ccc1OS(=O)(=O)c1ccc(C)cc1`?
MITF act: 6; MLL AF4-AF9 inh: 1; rRNA inh HTS: -23

How did Cc1cccc(Oc2ccc(S(=O)(=O)N3CCCCC3)cc2NC(=O)C2=COCCO2)c1 do in these assays?
Wnt bcat act: -4; MITF act: -20; MLL AF4-AF9 inh: 3; esBAF inh: -7; rRNA inh HTS: 4

What do the screens show for `O=C(CCC(=O)c1ccc(F)cc1)Nc1cccc(S(=O)(=O)Nc2cccc(Cl)c2)c1`?
Wnt bcat act: 0; MITF act: -15; MLL AF4-AF9 inh: -3; rRNA inh HTS: -41*

Results for Nc1nc2ccc(C(=O)Nc3ccc(N4CCOCC4)cc3)cc2s1 ?
Wnt bcat act: 9; MITF act: 6; MLL AF4-AF9 inh: -2; esBAF inh: 51*; rRNA inh HTS: -5

What do the screens show for `COc1ccc(-c2csc(NC(=O)c3c(OC)cccc3OC)n2)cc1`?
Wnt bcat act: 1; MITF act: 1; MLL AF4-AF9 inh: -7; esBAF inh: 5; rRNA inh HTS: 4

What do the screens show for `CCCCOc1ccc(/C=C/C(=O)NCCc2nc3ccccc3[nH]2)cc1`?
MITF act: -9; esBAF inh: -4; rRNA inh HTS: 2

What do the screens show for `O=C(Nc1ccc(N2CCCC2)cc1)c1ccccc1F`?
MITF act: 61; esBAF inh: 42*

What do the screens show for `COCC#Cc1ccc2c(c1)O[C@H](CN(C)S(=O)(=O)c1ccc(C)cc1)[C@H](C)CN([C@H](C)CO)S2(=O)=O`?
MLL AF4-AF9 inh: -1; esBAF inh: -2; rRNA inh HTS: 1

How did CCCc1cc(C(=O)Nc2ccccc2SC)no1 do in these assays?
Wnt bcat act: -2; MLL AF4-AF9 inh: -3; esBAF inh: 51*; rRNA inh HTS: 0

Results for Cc1ccc2c(Cl)c(C(=O)NC3CC3)sc2c1 ?
Wnt bcat act: 23; MITF act: 47; MLL AF4-AF9 inh: -2; rRNA inh HTS: 5

What do the screens show for `Cc1ccc([C@@H]2CC(=O)[C@@H]3CN(S(=O)(=O)c4ccc(C)cc4)[C@H](c4cccc5ccccc45)C[C@@H]3N2S(=O)(=O)c2ccc(Cl)cc2)cc1`?
Wnt bcat act: -2; MLL AF4-AF9 inh: 2; esBAF inh: -2; rRNA inh HTS: 29

Results for S=c1nc(-c2ccccc2Cl)n(Cc2cccnc2)c2c1CCCC2 ?
Wnt bcat act: -3; MITF act: -7; MLL AF4-AF9 inh: 1; rRNA inh HTS: -26*

How did O=C(Nc1ccno1)Nc1ccc(Cl)cc1Cl do in these assays?
Wnt bcat act: 3; MITF act: 15; MLL AF4-AF9 inh: 2; esBAF inh: 39; rRNA inh HTS: -30*

Results for O=C(CNC(=O)c1ccco1)N/N=C/c1c[nH]c2ccccc12 ?
Wnt bcat act: -1; MITF act: -3; MLL AF4-AF9 inh: 0; esBAF inh: -2; rRNA inh HTS: 4

How did CC(=Nc1ccc(C)cc1)c1sc2ccccc2c1O do in these assays?
Wnt bcat act: 46*; MITF act: 27

Results for Cc1ccc(S(=O)(=O)N2[C@@H](c3ccc(C#N)cc3)C(C(=O)O)=C[C@H]2C(C)(C)C)cc1 ?
Wnt bcat act: -2; MITF act: 13; MLL AF4-AF9 inh: -2; esBAF inh: 6; rRNA inh HTS: -11

Results for Cc1cccc(OCCCn2c(=O)oc3ccccc32)c1 ?
Wnt bcat act: 15; MITF act: 70; MLL AF4-AF9 inh: -1; esBAF inh: 48*; rRNA inh HTS: -31

Results for Cc1cc(S(=O)(=O)N2CCOCC2)ccc1OCC(=O)Nc1ccccc1C(F)(F)F ?
Wnt bcat act: 0; MLL AF4-AF9 inh: -1; esBAF inh: -5

Screening results (PubChem BioAssay)
